The whole screen tested about 290,000 compounds, of which about 1,800 (0.62%) were called active. Rule as the data show it: active = inhibition above about 50%; inactive = the rest. This excerpt belongs to a sample that is enriched for actives.
assay: NOD2 signaling inhibitors, cell-based, luminescence, uHTS, HEK293 (AID 1566); conditions: HEK293 NOD2/NF-kB luciferase reporter, at 4 µM, hits give high values

inhibition, inactive:
O=C(Nc1nccs1)c1ccc(N2CCOCC2)c([N+](=O)[O-])c1 -39.7%
CC(NS(=O)(=O)c1ccc(Cl)cc1)C(=O)N1CCOCC1 (stereo not given) -4.3%
COc1ccc(NC(=O)COC(=O)C2CCC(C(C)(C)C)CC2)c([N+](=O)[O-])c1 (stereo not given) 16.1%
COc1ccc(C2C(C(=O)c3ccco3)=C(O)C(=O)N2CCCn2ccnc2)c(OC)c1 (stereo not given) -6.9%
CCOC(=O)CNC(=S)N(CCCN1CCN(C)CC1)Cc1cccs1 -1.4%
CC(NC(=O)Nc1ccccn1)N1C(=O)C2C3C=CC(C3)C2C1=O (stereo not given) 15.9%
CCC(C)[C@H](NC(=O)C1CC(=O)N(c2ccc(OC)cc2)C1)C(=O)N1CCCCC1 (stereo not given in full) 12.9%
Oc1ccc(Br)cc1CNc1nccs1 -5.1%
CCCOc1ccc(/C=N/Nc2ccccc2[N+](=O)[O-])c(O)c1 42.2%
Cc1cc(Cl)ccc1OCC(=O)Nc1ccncc1 39.3%
COc1ccc(Oc2nnc(-c3ccc(C)cc3)c3ccccc23)cc1 14.9%
O=C(Nc1cc2ccccc2oc1=O)c1ccccc1 18.1%
Cc1cc(C(=O)COc2cccnc2[N+](=O)[O-])c(C)n1-c1ccccc1 20.6%
O=C1OC(c2ccccc2)c2ccccc21 (stereo not given) -11.5%
O=C(Nc1c(-c2ccccc2)nc2ccccn12)c1ccccc1 3.9%
COc1ccc(C(CC(=O)N2CCCC2)C(C)C)cc1 (stereo not given) -6.1%
Cc1cc2oc3c(c(=O)c2cc1C)C(c1ccc(C(C)C)cc1)N(CCCN1CCOCC1)C3=O (stereo not given) 0.6%
CCS(=O)(=O)C1=NN2C(=N)/C(=C\c3ccc(OS(=O)(=O)c4ccccc4)c(OC)c3)C(=O)N=C2S1 12.5%
Cc1cccc(OCC(=O)N/N=C2/SCC(=O)N2Cc2ccco2)c1 14.5%
COc1ccc(N(C)C(=O)c2cnc(N3CCN(c4ncccn4)CC3)c3ccccc23)cc1 14.7%
CN(C)S(=O)(=O)c1ccc(C(=O)Nc2cc3c(cc2C(=O)O)OCCCO3)cc1 4%
COc1ccccc1C(CNc1ncnc2sc(C)c(C)c12)N(C)C (stereo not given) 18.9%
COc1ccc(-c2nc3ccccc3n2Cc2ccccc2)cc1 -2.8%
NC(=O)c1ccc(NC(=O)Cc2csc(-c3ccccc3)n2)cc1 8%
COC(=O)c1ccc(NC(=O)c2ccc3nsnc3c2)cc1 -7.1%
CNC(=S)N1CCN(c2nc(-c3ccc(Cl)cc3)cs2)CC1 11.2%
C[C@]12CCC3C(CC[C@H]4CC(O)CC[C@]34C)C1CC/C2=N/O (stereo not given in full) 26.5%
Cc1cnc(NC(=O)c2c(-c3ccccc3)noc2C)s1 5.6%
COc1ccccc1CNC(=O)CCc1nnc2ccc(NCCCN3CCCC3=O)nn12 12.8%
Cc1nc(N2CCN(c3ccccn3)CC2)c2c(C)c(C(=O)Nc3ccc(Cl)cc3)sc2n1 15.9%
Cc1ccc(C(=O)Nc2ccc(CC(=O)O)cc2)o1 7.5%
COc1ccc(-c2noc(CN3CCOCC3)n2)cc1OC -8.7%
Cc1cc(C)cc(-n2ncc3c2CCCC3NC(=O)C2(C(N)=O)CC2)c1 (stereo not given) 7.2%
CCOc1cc(/C=C2\NC(=S)N(C)C2=O)ccc1OCc1ccc(C(=O)O)cc1 -3%
COc1cccc(-c2nc(-c3ccccn3)no2)c1 -16.1%
O=C(CNc1ccc2ccccc2c1)N/N=C/c1ccc([N+](=O)[O-])o1 -4.1%
CC(C)OC(=O)Nc1ccc(Oc2c(F)c(F)c(F)c(F)c2F)cc1 -5.3%
N#CC1=C(N)Oc2n[nH]c(-c3cccnc3)c2C1c1cc(F)ccc1F (stereo not given) -1.5%
CN1C(=O)/C(=C/c2ccccc2F)Sc2ccc(C(=O)N3CCCC3)cc21 37.3%
CCOC(=O)C1=C(c2ccccc2)O/C(=C(\C(=O)OC)C(F)(F)F)S1 -23%
O=C(NC1=C(Nc2ccc(F)cc2)C(=O)c2ccccc2C1=O)c1ccc(Cl)cc1 -10.9%
O=[N+]([O-])c1ccc(-c2cnc3ccccc3n2)cc1 -35.5%
CCOC(=O)c1[nH]c2ccc(OCC)cc2c1NC(=O)CN1CCC2(CC1)OCCO2 -2.2%
COC(=O)COc1ccc(S(=O)(=O)N2CCCCC2)cc1[N+](=O)[O-] 4.8%
Cc1ccc(S(=O)(=O)NCC(=O)OCC(=O)c2ccc(Br)s2)cc1 -2.2%
O=C(OCCN=C1NS(=O)(=O)c2ccccc21)c1ccncc1 -0.9%
Cc1nn(-c2nc3ccccc3[nH]2)c(N)c1-c1ccccc1 -163%
Cc1nc2sc(-c3ccccc3)cc2c(=O)n1N -41.2%
COc1cccc(C2CNC3(CCCC(C)C3)c3[nH]c4ccccc4c32)c1OC (stereo not given) -9%
COc1ccccc1Cn1c(=S)[nH]c2cc(C(=O)NCCN(C)C)ccc2c1=O 20.6%
CCOC(=O)C1=C(c2ccccc2)O/C(=C(/C(=O)OC)C(F)(F)F)S1 5.4%
Cc1csc2c(N3CCN(C(=O)Nc4ccccc4)CC3)ncnc12 34.1%
CCOC(=O)C1=NN(c2ccccc2)C2C(=O)N(c3ccccc3OC)C(=O)C12 (stereo not given) 21.2%
Cn1c(NC2CCCCC2)cc(=O)n(C)c1=O 15.2%
CC1CCN(C(=O)c2ccc(CS(=O)(=O)Cc3ccccc3)cc2)CC1 12.8%
CCN=C1S/C(=C\c2ccc(-c3cccc(C(=O)O)c3)o2)C(=O)N1CC -81.2%
Cc1csc2c(NC3CCN(Cc4ccccc4)CC3)ncnc12 34.1%
O=C(CNC(=O)C1CCCCC1)NCc1ccco1 -3%
CN1C(=O)C2(C(C#N)=C(N)N(c3ccc(Cl)cc3)C3=C2C(=O)CC(C)(C)C3)c2ccccc21 (stereo not given) 5.6%
Oc1ccc(-c2nccc(-c3cccs3)n2)cc1 -139%
CC(=O)CSc1ncnc2sc3c(c12)CCC3 12.6%
CN1C(=O)C2(C(C#N)=C(N)N(c3cc(Cl)cc(Cl)c3)C3=C2C(=O)CC(C)(C)C3)c2ccccc21 (stereo not given) 48.4%
Cc1ccc(N2CC(C(=O)N3CCN(C(=O)c4ccco4)CC3)CC2=O)cc1 (stereo not given) 3.8%
COC(=O)c1ccc(C(=O)NC(=S)Nc2nc3c(s2)CCCC3)cc1 5.1%
COCCCN1C(=O)C(O)=C(C(=O)c2ccco2)C1c1cccc(Br)c1 (stereo not given) 7.1%
Cc1ccc(CN2CCCN(C)CC2)c(C)c1 -3.4%
Cc1sc(NC(=O)c2cccc([N+](=O)[O-])c2)c(C(N)=O)c1-c1ccc(C(C)(C)C)cc1 7.8%
O=C(NN/C(=N/S(=O)(=O)c1ccc(Cl)cc1)c1ccccc1)c1cccc(Cl)c1 -51.7%
O=C(CSc1nc2ccccc2[nH]1)Nc1cccc(S(=O)(=O)N2CCOCC2)c1 24.9%
O=C1CCCN2N=C(SCC(=O)Nc3cccc(F)c3)SC2=N1 -16.8%
COc1ccc(NC(=O)c2ccc3c(c2)C(=O)N(Cc2cccnc2)C3=O)c(OC)c1 -3.5%
CCOC(=O)c1ccc(NC(=O)C2CCCO2)cc1 (stereo not given) -21.8%
O=C(/C=C/c1cn(-c2ccccc2)nc1-c1cccnc1)c1ccco1 -74.6%
COc1ccccc1N1CCN(C(=O)CSc2nnc3c4ccccc4n(CC(=O)O)c3n2)CC1 9.3%
CCOCCCNCc1cc(Br)ccc1OCc1ccccc1 19%
CCN(CC)c1ccc(/C=N/NC(=O)C(O)(c2ccccc2)c2ccccc2)o1 3.6%
COc1cc(CC(=O)Nc2ccc3c(c2)CCC3)cc(OC)c1OC 24.2%
O=C(NC1CCCC1)C(NS(=O)(=O)c1cccc2nsnc12)c1ccccc1 (stereo not given) 15.9%
CCN(CC)c1ccc(/C=N/Nc2nc3ccccc3[nH]2)c(O)c1 -63.5%
CCCCNC(=O)c1cn(CC)c2ccc(S(=O)(=O)N3CCCCCC3)cc2c1=O -6.4%
CCOc1cc2c3c(c1)C(C)CC(C)(C)N3C(=O)C2=O (stereo not given) 10%
Cc1nnc(NC(=O)c2c(-c3ccccc3)noc2C)s1 4.4%
Cc1cccc(-n2ncc3c2CCCC3NC(=O)C2CCOCC2)c1C (stereo not given) 41.8%
Cc1oc(-c2ccc3c(c2)OCCO3)cc1C(=O)NCC(=O)O 18%

inhibition, active:
Fc1ccc2[nH]c3c(NCc4ccccc4)ncnc3c2c1 62.7%
CCOc1ccc(OCc2ccc(C(=O)N/N=C(\C)c3ccccn3)cc2)cc1 76.9%
Cc1c(/C(O)=C2/C(=O)C(=O)N(CCN3CCOCC3)C2c2ccccn2)cnn1-c1ccccc1 (stereo not given) 56.8%
C(=N\Nc1ccc2ccccc2n1)/c1ccc2c(c1)OCCO2 67.8%
Cc1nc(C)c(C(=O)N/N=C/c2cc(Br)ccc2O)s1 50.9%
CC(C)(C)c1ccc(-n2ncc3c2CCCC3NC(=O)CCN2CCCC2=O)cc1 (stereo not given) 57.1%
COC(=O)Cc1ccc(NC(=O)c2ccc(C(C)(C)C)cc2)cc1 70.7%
C=CCN=C1NN=C(c2cc(C)n(CCOC)c2C)CS1 65.1%
CCOC(=O)Cc1nnc2c(Nc3ccccc3F)nc3nonc3n12 55.4%
OCCN(CCO)CC(O)COc1ccc(C23CC4CC(CC(C4)C2)C3)cc1 (stereo not given) 51.5%
CN=c1scc(-c2ccccc2F)n1/N=C/c1ccc[nH]1 90.4%
